In PubChem BioAssay (NCATS):
Values joined by “and” are separate entries in the source; they are usually repeats but may differ in a detail not shown here. Identical values can stand only once. Inconclusive results are not listed. A structure can be active in one record and inactive in another. Active and inactive are the calls of the source. Unless noted, calls follow the shape of the full dose curve.

Assay: Cell Viability - HepG2 (AID 433);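 also: potency is read from the fitted curve at half-maximal effect; potency for ATP loss meaning cytotoxicity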
Settings: qHTS
Excerpt: NIH Chemical Genomics Center [NCGC]
NIH Molecular Libraries Screening Centers Network [MLSCN]
National Institutes of Environmental Health Sciences [NIEHS]
National Toxicology Program [NTP]
We have developed a 1536-well cell-based assay for quantitative high throughput screening (qHTS) against a number of cell lines to determine in vitro cytotoxicity of small molecules. This particular assay uses the HepG2 cell line which is derived from hepatocellular carcinoma.
NCGC Assay Protocol Summary:
The CellTiter-Glo luminescent cell viability assay (Promega) is a homogeneous method to measure the number of viable cells in culture. The end point readout of this assay is based on quantitation of intracellular ATP, an indicator of metabolic activity, using the luciferase reaction. Luciferase catalyzes the oxidation of beetle Luciferin to oxyluciferin and light in the presence of ATP. The luminescent signal is proportional to amount of ATP present.
Using the CellTiter-Glo luminescent cell viability assay, the amount of cellular ATP was measured in the HepG2 cell line with complete culture medium following compound treatment for 40 hours. The assay was performed in opaque white Kalypsys 1536-well plates. In the screen, tamoxifen and doxorubicin were used as positive controls. Library compounds were measured for their ability to cause acute toxicity in the cell line, as reflected by a decrease in intracellular ATP levels, in a concentration-dependent manner. Data were normalized to the controls for basal activity (DMSO only) and 100% inhibition (100 uM tamoxifen). AC50 values were determined from concentration-response data modeled with the standard Hill equation.
qHTS protocol fo CellTiter Glo HepG2 cellular assay
[Step] [Parameter] [Value] [Description]
1. Reagent; 5 uL; 1500 HepG2 cells/well
2. Time; 5 hr; 37 °C incubation
4. Controls; 23 nL; Tamoxifen 0.34 uM to 100 uM & Doxorubicin 0.02 nM to 100 uM
5. Time; 40 hr; 37 °C incubation
6. Reagent; 5 uL; CellTiter Glo reagent
7. Time; 20 min; Room Temperature
8. Detection; Luminescence; Viewlux plate reader
Keywords: cell viability, cytotoxicity, HepG2 cell line, luminescence, NTPHTS, NTPHTS_NCGC, NIEHS, EPA, DSSTox, MLSMR, MLSCN, NIH Roadmap, qHTS, NCGC

Row | SMILES | Potency
1 | O=C(CCl)c1ccc(Cl)cc1Cl | 47.9 µM (active)
2 | C[C@@H]1C[C@@H]([C@H](O)CC2CC(=O)NC(=O)C2)C(=O)[C@@H](C)C1 | > 92 µM (inactive)
3 | CN(C)C(=S)SSC(=S)N(C)C | 66.9 µM (active)
4 | Oc1c(Br)cc(Br)cc1Br | > 92 µM (inactive)
5 | COP(=O)(OC)OC=C(Cl)Cl | > 92 µM (inactive)
6 | CCCCCCCCCCCC[N+](C)(C)CCOc1ccccc1 | 58.8 µM (active)
7 | CNC(=O)Oc1cccc2ccccc12 | > 92 µM (inactive)

Assay: Cell Viability - MRC5 (AID 434);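 also: potency is read from the fitted curve at half-maximal effect; cells exposed to compound for 40 hours at 37 °C; potency reflects cytotoxicity seen as loss of intracellular ATP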
Settings: MRC5 lung fibroblast viability, qHTS
Procedure, shortened: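 MRC5 normal human lung fibroblasts (1500/well) were treated with compounds for 40 hr at 37 °C in complete medium, and viable cells were measured as intracellular ATP by CellTiter-Glo luminescence. AC50 came from Hill fits, normalized to DMSO and 100 uM tamoxifen.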

Row | SMILES | Potency
8 | C[C@@H]1C[C@@H]([C@H](O)CC2CC(=O)NC(=O)C2)C(=O)[C@@H](C)C1 | > 92 µM (inactive)
9 | CN(C)C(=S)SSC(=S)N(C)C | 13.2 µM (active)
10 | Oc1c(Br)cc(Br)cc1Br | > 92 µM (inactive)
11 | COP(=O)(OC)OC=C(Cl)Cl | 30.9 µM (active) and > 92 µM (inactive)
12 | CCCCCCCCCCCC[N+](C)(C)CCOc1ccccc1 | 14.5 µM (active)
13 | CC[n+]1c(-c2ccccc2)c2cc(N)ccc2c2ccc(N)cc21 | > 92 µM (inactive)
14 | CNC(=O)Oc1cccc2ccccc12 | > 92 µM (inactive)

Assay: Cell Viability - SK-N-SH (AID 435);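 also: potency is read from the fitted curve at half-maximal effect; compound exposure lasted 40 h at 37 °C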
Settings: SK-N-SH neuroblastoma cell viability qHTS
Procedure, shortened: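 CellTiter-Glo ATP luminescence, 20 min RT read; cells pre-plated 5 hr, compound 40 hr at 37 °C, 1500 cells/well, complete medium. Normalized DMSO = 0, 100 uM tamoxifen = 100% inhibition; Hill-fit AC50.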

Row | SMILES | Potency
15 | O=C(CCl)c1ccc(Cl)cc1Cl | 9.56 µM (active)
16 | C[C@@H]1C[C@@H]([C@H](O)CC2CC(=O)NC(=O)C2)C(=O)[C@@H](C)C1 | > 92 µM (inactive)
17 | CN(C)C(=S)SSC(=S)N(C)C | 8.36 µM (active)
18 | Oc1c(Br)cc(Br)cc1Br | > 92 µM (inactive)
19 | COP(=O)(OC)OC=C(Cl)Cl | > 92 µM (inactive)
20 | CCCCCCCCCCCC[N+](C)(C)CCOc1ccccc1 | 24.5 µM (active)
21 | CC[n+]1c(-c2ccccc2)c2cc(N)ccc2c2ccc(N)cc21 | > 92 µM (inactive)
22 | CNC(=O)Oc1cccc2ccccc12 | > 92 µM (inactive)

Assay: NFAT Signaling Pathway (AID 444; active = well fitted curve in either direction with a large enough effect, not every such curve was filed as active;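 also: carbachol stimulus at about its EC50 of 1 µM final; % is scaled to controls: 0 for no effect and ±100 for the full control effect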)
Settings: Jurkat NFAT-bla M1, carbachol, beta-lactamase ratio, 5 h; at 17.2 µM (top of the series)
Procedure, shortened: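 Jurkat cells carrying an NFAT-driven β-lactamase reporter and co-transfected muscarinic M1 receptor were treated with compound plus carbachol (1 uM final, an EC50 level) for 5 h at 37 °C. CCF4 loading followed for 1 h at RT; 460/530 nm ratio gave %activity.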

Row | SMILES | activity change, negative = inhibition
23 | COc1ccc(CN2CCNCC2)c(OC)c1OC | -8.2% (inactive)
24 | c1ccc2nc(N3CCNCC3)ccc2c1 | -7.47% (inactive)
25 | C[C@H](N)[C@H](O)c1ccc(O)c(O)c1 | -6.73% (inactive)
26 | COc1ccc(C(=O)N2CCCC2=O)cc1 | -27.3% (inactive)
27 | C[N+]1(C)[C@@H]2CC[C@H]1CC(OC(=O)C(CO)c1ccccc1)C2 (stereo partly drawn) | -95.4% (active) and -94.2% (active)
28 | NC(=O)CN1CCCC1=O | -0.917% (inactive)
